Measured values taken from PubChem BioAssay AID2129 (The Scripps Research Institute Molecular Screening Center, 2009).
Several values for one entry are separate records, joined by “and”; a condition that tells them apart may be missing. Identical values can stand only once. Hit rate of the full screen: of about 320,000 compounds, about 2,200 (0.69%) were called active.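 How the source made its calls: active means inhibition above the mean of all tested compounds plus 3 SD, cutoff set per campaign (cut at about 30% in these data); inactive means the rest.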 What follows is part of a selection rich in actives, with near analogues and random picks from the rest. The source holds several records for some structures; these can differ, active in one and inactive in another.

biological target: Bcl-2-like protein 1 (Homo sapiens) (UniProt Q07817); assay: Bcl-xL/Bim BH3 interaction blockers – biochemical, fluorescence polarization, HTS, primary screen (AID 2129); details: GST-Bcl-xL / FITC-Bim BH3 peptide fluorescence polarization; at 10.9 µM; stronger effect = higher value;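 further: 0% = DMSO wells and 100% = unlabeled Bim-BH3 peptide competitor; inhibitors lower millipolarization by displacing the labeled peptide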
Sequence (Q07817 whole entry, looked up): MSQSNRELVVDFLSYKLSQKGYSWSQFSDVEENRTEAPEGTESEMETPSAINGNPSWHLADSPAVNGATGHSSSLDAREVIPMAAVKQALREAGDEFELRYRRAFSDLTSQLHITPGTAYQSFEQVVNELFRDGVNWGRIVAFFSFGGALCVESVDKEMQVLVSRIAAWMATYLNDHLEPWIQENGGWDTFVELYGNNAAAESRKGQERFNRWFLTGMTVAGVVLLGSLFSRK

SMILES | inhibition
COC(=O)C1=C(O)/C(=C/c2ccc(OCC(=O)Nc3ccccc3)cc2)N=C1C | 0.76% (inactive)
CCOC(=O)C1=C(O)/C(=C/c2cc(C)n(-c3ccccc3)c2C)N=C1C | 35.6% (active)
Cc1cccn2c(=O)c3cc(C#N)c(=O)n(CCCN4CCOCC4)c3nc12 | 28.5% (inactive)
COc1ccc2cc(C(=O)C3CCCN(C(=O)c4sc(C)nc4C)C3)ccc2c1 (configuration not stated) | 3% (inactive)
O=C(Oc1cccc(O)c1)C1CCCCC1 | 1.38% (inactive)
O=C1CCC(=O)N1CCOP1(=O)COc2ccccc2OC1 | 4.75% (inactive)
COCCN1C=C2C(=O)C(C)(OC(=O)C3CCCC3)C(=O)C=C2C=C1c1ccsc1 (configuration not stated) | 34.2% (active)
Cn1cccc1C(=O)NNC(=O)COc1ccc(Br)cc1 | 1.85% (inactive)
C=CCOc1cccc(C2C(C(=O)c3ccc(C)o3)=C(O)C(=O)N2c2nnc(C)s2)c1 (configuration not stated) | 88.7% (active)
CCCCC1=CC2=CC(=O)C(C)(OC(=O)CC)C(=O)C2=CN1CCCOC(C)C (configuration not stated) | 25.5% (inactive)
Cc1c(C)c(C)c2[nH]c(=S)[nH]c2c1C | -44% (inactive)
Cc1ccc(CNS(=O)(=O)c2ccc3c(c2)N(C)CCO3)cc1 | 8.25% (inactive)
COc1cccc(NC(=S)N(CCc2c(C)[nH]c3ccccc23)Cc2ccco2)c1 | -0.26% (inactive)
O=c1onc(-c2c(F)cccc2F)n1-c1ccccc1Cl | 3.32% (inactive)
CC(C)(C)c1cc2cccnc2n1Cc1cccc(F)c1 | 7.39% (inactive)
COCCNC(=O)Nc1ccc2nc(-c3ccco3)c(-c3ccco3)nc2c1 | 120% (active)
O=C(C1CC(=O)N(C2CCCCC2)C1)N1CCN(c2ccccc2)CC1 (configuration not stated) | 3.83% (inactive)
COc1cccc2c1OCC(CN1CCN(C3CCCCC3)C(CCO)C1)=C2 (configuration not stated) | 2.11% (inactive)
NC(=O)c1nsc(C(=O)N(CC(=O)NCc2ccc(F)cc2)Cc2ccco2)c1N | 1.4% (inactive)
CN(C)[C@@H]1C(=O)C(C(N)=O)=C(O)[C@@]2(O)C(=O)C3=C(O)c4c(O)ccc(Cl)c4[C@@H](O)[C@H]3C[C@@H]12 | 15.2% (inactive)
Cc1c(-c2ccccc2)nc(N)c(C#N)c1-c1cccs1 | 8.08% (inactive)
N#Cc1c(-c2ccccc2)cc(-c2ccccc2)nc1SCC(=O)O | 6.81% (inactive)
COc1ccc(C(=O)NCCNc2ccc([N+](=O)[O-])cn2)cc1 | -0.8% (inactive)

SMILES | inhibition
CCCCOC(=O)CNc1nnc(SCC(=O)OCC)[nH]c1=O | 15.6% (inactive)
CCOC(=O)c1c(NC(=O)/C=C/c2ccco2)sc(C)c1C | 0.59% (inactive)
CCOC(=O)c1oc2c(CN3CCN(CCO)CC3)c(O)c(CC)cc2c(=O)c1-c1nc2ccccc2s1 | 4.57% (inactive)
CC1CC(c2ccccc2)n2nc(NC(=O)c3cccs3)nc2N1 (configuration not stated) | 3.43% (inactive)
CCCOc1ccc(C2c3c(oc4cc(C)c(C)cc4c3=O)C(=O)N2CCCN2CCOCC2)cc1 (configuration not stated) | 11.6% (inactive)
COc1ccc(C2C3=C(CCCC3=O)N(CC(=O)O)C3=C2C(=O)CCC3)cc1 | 7.5% (inactive)
CCOC(=O)c1cc(C#N)c(N2CCCCC2)nc1-c1ccccc1 | -1.67% (inactive)
C=CCc1ccccc1OCC(=O)N/N=C/c1ccccc1OCC | 0.68% (inactive)
O=C(Nc1ccccc1C(=O)NCCCn1ccnc1)c1ccc(Cl)cc1Cl | 9.41% (inactive)
CN(CCOc1ccccc1)C(=O)c1cc(-c2ccco2)nc2ccccc12 | 30.5% (active)
CC(C)CN(C(=O)CSc1ncnc2sccc12)C1CCS(=O)(=O)C1 (configuration not stated) | 0.66% (inactive)
CC(OC(=O)C1CC(=O)N(Cc2ccccc2)C1)C(=O)Nc1ccccc1[N+](=O)[O-] (configuration not stated) | 5.02% (inactive)
Cc1ccc(CNC(=O)CC(NC(=O)c2ccccc2)c2ccccc2)cc1 (configuration not stated) | -7.73% (inactive)
O=C(CSc1nc2ccccc2c(=O)n1-c1ccc(F)cc1)NC1CC1 | 6.71% (inactive)
COCCNc1nc2nonc2nc1N(C)Cc1ccc(C)cc1 | 0.5% (inactive)
C=CCSc1nnc(N2C(=O)C(O)=C(C(=O)c3ccco3)C2c2ccc(F)cc2)s1 (configuration not stated) | 51.8% (active)
C=C(C)C(=O)O[C@H]1C/C(C)=C\C(=O)/C=C(\C)[C@H](O)[C@@H]2OC(=O)C(=C)[C@@H]21 | 3.95% (inactive)
COc1ccc(CNc2nc3c(c(=O)[nH]c(=O)n3C)n2Cc2ccccc2)cc1 | 2.21% (inactive)
CCOc1ccc(C2=CC(c3ccccc3)n3ncnc3N2)cc1 (configuration not stated) | 14.6% (inactive)
CCOC(=O)N1CCN(CC(=O)n2c(C)c(C)c3ccccc32)CC1 | 9.52% (inactive)
Cc1cc2c(C)nc(N/N=C/c3ccccc3)nc2o1 | 2.89% (inactive)
O=C(CCCn1c(SCC(=O)c2ccccc2)nc2ccccc2c1=O)NCC1CCCO1 (configuration not stated) | -3.16% (inactive)
COC(=O)[C@H]1[C@H]2C[C@H]3c4[nH]c5ccccc5c4CCN3C[C@@H]2CC[C@@H]1O | 6.53% (inactive) and 60% (active)

SMILES | inhibition
Cc1ccnc(NC(=O)CNC(=O)c2ccccc2)c1 | -1.9% (inactive)
Cc1cc(N2C(=O)C(O)=C(C(=O)c3ccc(C)o3)C2c2ccc(OCc3ccccc3)cc2)no1 (configuration not stated) | 11.2% (inactive)
O=C(COC(=O)c1ccccc1C(=O)N1CCN(c2ccccc2)CC1)NCc1ccccc1 | 56.5% (active)
COc1ccc(-n2cnc3cc(NCc4ccco4)ccc32)cc1 | 6.77% (inactive)
O=C(NCc1ccccn1)Nc1ccc(Cl)cc1 | 1.5% (inactive)
COc1ccc(CNC(=O)c2cc3c(=O)n4ccccc4nc3n(CC3CCCO3)c2=N)cc1 (configuration not stated) | 8.61% (inactive)
CCOC(=O)/C(=C\c1ccc([N+](=O)[O-])cc1)C(=O)c1cc(C(C)=O)c(Nc2ccccc2)s1 | 1.23% (inactive)
COc1ccc(C(=O)N(Cc2ccccc2)c2ccc(C)cc2)cc1S(=O)(=O)N1CCOCC1 | 5.85% (inactive)
Cc1ccc(S(=O)(=O)N(Cc2ccc(Cl)cc2)c2ccccc2C(=O)NCc2cccnc2)cc1 | 0.59% (inactive)
COc1ccc(-c2nc(CS(=O)CC(=O)NCc3ccccn3)c(C)o2)cc1 (configuration not stated) | 95.6% (active)
Cc1ccc(NC(=O)CSCC(=O)N2CCOCC2)cc1 | 1.4% (inactive)
COC(=O)[C@H](Cc1ccccc1)NC(=O)Nc1ccc(OC)cc1 | 0.58% (inactive)
COC(=O)c1sc(NC(=S)NC(=O)c2ccc(C)cc2)nc1C | 90.6% (active)
COc1ccc(CCNC(=O)CCCCCNC(=O)N2CCn3c2nc2ccccc23)cc1OC | 1.04% (inactive)
O=C(O)/C=C/c1ccc(S(=O)(=O)N2CCCCCC2)cc1 | -3.18% (inactive)
CCc1ccc(NC(=O)Nc2ccncc2)cc1 | -0.23% (inactive)
Cc1ccc(O)c(-c2cc(C(=O)Nc3c(C)n(C)n(-c4ccccc4)c3=O)[nH]n2)c1 | 2.52% (inactive)
COc1ccccc1CNS(=O)(=O)c1ccc2c(c1)NC(=O)CS2 | -2.44% (inactive)
Cc1ccc(C2Nc3cccc4cccc(c34)N2)cc1 | 31.7% (active)
COc1ccc(C(=O)N2CCCC(C(=O)c3ccccc3OC)C2)cc1OC (configuration not stated) | 2.42% (inactive)
COc1ccc(S(=O)(=O)N(C)CC(=O)NCCCN2CCOCC2)cc1Cl | -0.96% (inactive)
NC(=O)c1ccc(Nc2ccc3c(c2)CCC3)c([N+](=O)[O-])c1 | 2.16% (inactive)
CCOC(=O)c1ccccc1CN1C(=O)c2ccccc2S1(=O)=O | 4.12% (inactive)

SMILES | inhibition
Cc1c(NC(=S)NC(=O)CCc2ccccc2)c(=O)n(-c2ccccc2)n1C | 1.79% (inactive)
CN(CC(=O)Nc1ccc(Cl)c(C(F)(F)F)c1)C(=O)CCC(=O)c1ccccc1 | 45.3% (active)
Cn1c(C(=O)N2CCCC(C(=O)NCc3ccccc3)C2)cc2sccc21 (configuration not stated) | 3.21% (inactive)
C/C(=N\Nc1ncc(Cl)cc1Cl)c1ccc(S(=O)(=O)NCc2ccco2)cc1 | 3.34% (inactive)
O=C1CCC(=O)N(O)CCCCCNC(=O)CCC(=O)N(O)CCCCCNC(=O)CCC(=O)N(O)CCCCCN1 | 6.42% (inactive)
Cc1oc2c(c1C(=O)N1CCOCC1)C(=O)c1ccccc1C2=O | -1.81% (inactive)
O=C(NCc1ccccn1)c1ccc2nc(-c3ccco3)c(-c3ccco3)nc2c1 | 61.7% (active)
COc1ccc2nc(N3CCCC(O)C3)c(C#N)cc2c1 (configuration not stated) | 32% (active)
CCCCCCNS(=O)(=O)c1ccccc1Br | -2.11% (inactive)
CCC(CC)c1nnc(NC(=O)/C=C/c2ccco2)s1 | 4.39% (inactive)
Cc1ccc(NC(=S)NC(=O)c2ccc(-c3ccccc3)cc2)cc1 | 1.62% (inactive)
COc1cccc(Nc2ncccc2C(=O)O)c1 | 6.39% (inactive)
Cc1ccc(C(=O)N/N=C/c2cccc3ccccc23)cn1 | 0.59% (inactive)
C=CCOc1cccc(C2C(C(=O)c3ccc(C)o3)=C(O)C(=O)N2CCCn2ccnc2)c1 (configuration not stated) | 0.01% (inactive)
CCCN1C2=C(C(=O)CCC2)C(c2ccc(O)c(Br)c2)C2=C1CCCC2=O | 37.8% (active)
CC(NC(=O)CSc1nc2c(cc1C#N)CN(C)CC2)c1ccccc1 (configuration not stated) | 36.7% (active)
NS(=O)(=O)c1ccc(NC(=O)COC(=O)c2c3c(nc4ccccc24)/C(=C\c2ccc4c(c2)OCO4)CCC3)cc1 | 34.1% (active)
COc1ccc(NS(=O)(=O)c2ccc(F)cc2F)cn1 | 3.96% (inactive)
O=[N+]([O-])c1ccc(N2CCNCC2)cc1NCc1cccnc1 | -23.7% (inactive)
COc1ccccc1C1CCN(c2ccc([N+](=O)[O-])cn2)CC1 | 6.64% (inactive)
O=C(C1=C(O)C(=O)N(Cc2ccccc2)C1c1ccco1)c1ccco1 (configuration not stated) | 7.06% (inactive)
CCn1c2c(c3ccc(OC)cc31)CCCC2=O | 5.26% (inactive)
O=C(CSc1ncccn1)N1CCCC1 | 1.98% (inactive)
